Results: PubChem BioAssay (NCATS)
Records with an inconclusive call do not appear. Values without a mark were called inactive. Active and inactive are the calls of the source. Calls come from the whole dose curve; as a rule, active = well fitted curve in the direction sought with a large enough effect; inconclusive = small, poorly fitted or top-dose-only effect, or another doubt; inactive = no such curve, though single readings can be large; an effect the other way counts as inactive or inconclusive.

Experiments:
[1] = BET inhibitor-based combinations targeting novel dependencies in MECOM-rearranged (r) AML: UCSD-AML1 cell line (AID 2202235); note: nearly all actives have a fitted effect of over 40% in size; note: potency is the fitted concentration of half-maximal effect
Method in brief: (§1)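 Normalized to DMSO and empty-well controls, the luminescence data from CellTiter-Glo after 48 hr drug exposure were fitted across 11 concentrations. Reported metrics are area under the dose-response curve and its Z-transformed form.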

[2] = BET inhibitor-based combinations targeting novel dependencies in MECOM-rearranged (r) AML: AML-194 cell line (AID 2202237; note: potency is the fitted concentration of half-maximal effect; nearly all actives have a fitted effect of over 40% in size)
Method in brief: (§2)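 Here, 11-point titrations of each agent were applied to 500 seeded cells and incubated 48 hr; CellTiter-Glo signal, scaled against DMSO and empty wells, was integrated as AUC, then Z-scored within the individual line.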

[3] = BET inhibitor-based combinations targeting novel dependencies in MECOM-rearranged (r) AML: MV-4-11 cell line (AID 2202233); note: potency is the fitted concentration of half-maximal effect; nearly all actives have a fitted effect of over 45% in size
Method in brief: as §1

[4] = BET inhibitor-based combinations targeting novel dependencies in MECOM-rearranged (r) AML: AML-191 cell line (AID 2202236; note: nearly all actives have a fitted effect of over 35% in size; note: potency is the fitted concentration of half-maximal effect)
Method in brief: as §2

[5] = BET inhibitor-based combinations targeting novel dependencies in MECOM-rearranged (r) AML: SET-2 cell line (AID 2202231); settings: SET-2 AML cells viability, CellTiter-Glo luminescence, 48 h; viability: hits give low values, series mostly up to about 46 µM;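 note: plate controls were DMSO treated cells for no effect and wells without cells for full effect; nearly all actives have a fitted effect of over 35% in size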
Method in brief: as §2

[6] = BET inhibitor-based combinations targeting novel dependencies in MECOM-rearranged (r) AML: OCI-AML3 cell line (AID 2202232); settings: Potency: OCI-AML3 viability; note: nearly all actives have a fitted effect of over 35% in size; note: potency is the fitted concentration of half-maximal effect
Method in brief: as §2

[7] = BET inhibitor-based combinations targeting novel dependencies in MECOM-rearranged (r) AML: HNT-34 cell line (AID 2202234); note: nearly all actives have a fitted effect of over 35% in size; note: potency is the fitted concentration of half-maximal effect
Method in brief: as §1

CC1(C)C(=O)N(c2ccc(C#N)c(C(F)(F)F)c2)C(=S)N1Cc1ccc(-c2cn[nH]n2)cc1
Potency [1]: inactive | Potency [2]: 20900 nM (active)

CC(=O)OC[C@H]1O[C@@H]([S-])[C@H](OC(C)=O)[C@@H](OC(C)=O)[C@@H]1OC(C)=O.CC[PH+](CC)CC.[Au]
Potency [3]: 235 nM (active) | Potency [1]: 934 nM (active) | Potency [4]: 1050 nM (active) | Potency [2]: 2950 nM (active)

CN1C(=O)COc2c(C(=O)NC3CN4CCC3CC4)cc(Cl)cc21 (stereo not given)
viability [5]: 95.7% | Potency [6]: inactive | Potency [4]: inactive

CC(C)[C@]12O[C@H]1[C@@H]1O[C@@]13[C@@]1(C)CCC4=C(COC4=O)[C@@H]1C[C@@H]1O[C@@]13C2=O
Potency [6]: 59 nM (active) | Potency [7]: 166 nM (active) | Potency [1]: 74.2 nM (active) | Potency [4]: 83.3 nM (active)

CC(N[C@H]1C[C@@H]1c1ccccc1)c1ccc2c(c1)OCCO2 (stereo not given in full)
Potency [7]: inactive | Potency [1]: 1050 nM (active) | Potency [4]: inactive

C[C@]12CC[C@H]3[C@@H](CC[C@@]45O[C@@H]4C(O)=C(C#N)C[C@]35C)[C@@H]1CC[C@@H]2O
Potency [7]: inactive | Potency [1]: inactive

C[C@@H]1CC[C@@]2(OC1)O[C@H]1C[C@H]3[C@@H]4CC=C5C[C@@H](O[C@@H]6O[C@H](CO)[C@@H](O[C@@H]7O[C@@H](C)[C@H](O)[C@@H](O)[C@H]7O)[C@H](O)[C@H]6O[C@@H]6O[C@@H](C)[C@H](O)[C@@H](O)[C@H]6O)CC[C@]5(C)[C@H]4CC[C@]3(C)[C@H]1[C@@H]2C
Potency [3]: 5900 nM (active) | Potency [1]: 8330 nM (active) | Potency [4]: 5250 nM (active) | Potency [2]: 8330 nM (active)

COc1cc([C@@H]2c3cc4c(cc3[C@@H](O)C3COC(=O)C32)OCO4)cc(OC)c1O (stereo not given in full)
Potency [6]: 296 nM (active) | Potency [3]: 372 nM (active) | Potency [1]: 332 nM (active) | Potency [2]: 332 nM (active)

C/C1=C/C[C@@H](/C(C)=C/c2csc(C)n2)OC(=O)C[C@H](O)C(C)(C)C(=O)[C@H](C)[C@@H](O)[C@@H](C)CCC1
Potency [3]: 148 nM (active) | Potency [1]: 118 nM (active) | Potency [4]: 83.3 nM (active) | Potency [2]: 93.4 nM (active)
